Laboratory results published in PubChem BioAssay.

What was measured:
[1] = system: Botulinum neurotoxin type F light chain protease (Clostridium botulinum); assay: Clostridium botulinum type F light chain protease inhibitors, microsphere substrate cleavage, validation (AID 588459); details: multiplex microsphere protease substrate cleavage assay, flow cytometry; at 10 µM; hits give high values
[2] = molecular target: Botulinum neurotoxin type A (Clostridium botulinum) (UniProt P0DPI0); assay: BoNT/A light chain protease inhibitors, biochemical, multiplex microsphere flow cytometry, validation set (AID 588460); details: at 10 µM, hits give high values
[3] = molecular target: Lethal factor (Bacillus anthracis) (UniProt P15917); assay: Bacillus anthracis lethal factor inhibition, microsphere flow cytometry protease assay, validation at 10 µM (AID 588461); details: multiplex microsphere protease cleavage assay, hits give high values

Measured: inhibition

Sequence of Botulinum neurotoxin type A (Clostridium botulinum) (P0DPI0 whole entry, looked up): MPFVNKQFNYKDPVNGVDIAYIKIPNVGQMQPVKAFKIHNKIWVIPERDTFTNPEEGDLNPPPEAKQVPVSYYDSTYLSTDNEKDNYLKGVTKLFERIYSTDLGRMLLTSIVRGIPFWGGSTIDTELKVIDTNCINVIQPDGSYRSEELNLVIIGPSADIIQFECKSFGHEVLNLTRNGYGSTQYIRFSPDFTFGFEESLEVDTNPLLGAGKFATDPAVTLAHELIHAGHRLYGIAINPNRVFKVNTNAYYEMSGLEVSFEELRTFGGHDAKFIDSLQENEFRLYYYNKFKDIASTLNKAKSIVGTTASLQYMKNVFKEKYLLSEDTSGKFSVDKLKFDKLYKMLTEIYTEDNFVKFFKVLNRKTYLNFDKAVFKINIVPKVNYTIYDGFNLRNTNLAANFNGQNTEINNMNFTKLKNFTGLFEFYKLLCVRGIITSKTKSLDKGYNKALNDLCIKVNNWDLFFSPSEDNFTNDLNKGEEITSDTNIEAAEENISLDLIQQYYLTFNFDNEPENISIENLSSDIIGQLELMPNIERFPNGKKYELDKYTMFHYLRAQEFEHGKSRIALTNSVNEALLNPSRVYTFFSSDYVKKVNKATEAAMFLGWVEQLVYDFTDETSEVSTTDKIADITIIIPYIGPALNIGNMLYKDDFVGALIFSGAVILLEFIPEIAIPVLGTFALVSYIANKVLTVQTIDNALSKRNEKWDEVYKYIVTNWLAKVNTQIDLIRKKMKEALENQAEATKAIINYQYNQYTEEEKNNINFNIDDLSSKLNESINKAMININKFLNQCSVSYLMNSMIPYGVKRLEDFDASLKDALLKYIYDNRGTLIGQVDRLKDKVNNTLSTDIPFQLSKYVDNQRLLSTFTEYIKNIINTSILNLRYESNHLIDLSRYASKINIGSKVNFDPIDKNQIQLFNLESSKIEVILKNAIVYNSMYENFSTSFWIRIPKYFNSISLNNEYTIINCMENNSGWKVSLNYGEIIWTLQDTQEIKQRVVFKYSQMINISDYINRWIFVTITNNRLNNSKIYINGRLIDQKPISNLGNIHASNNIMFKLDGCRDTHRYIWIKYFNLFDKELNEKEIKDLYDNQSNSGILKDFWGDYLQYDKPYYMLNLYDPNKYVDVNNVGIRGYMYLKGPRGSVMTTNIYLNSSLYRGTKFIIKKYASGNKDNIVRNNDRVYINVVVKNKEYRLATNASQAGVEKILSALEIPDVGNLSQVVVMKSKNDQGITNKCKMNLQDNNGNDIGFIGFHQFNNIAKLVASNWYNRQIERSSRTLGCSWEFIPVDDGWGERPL
Sequence of Lethal factor (Bacillus anthracis) (P15917 whole entry, looked up): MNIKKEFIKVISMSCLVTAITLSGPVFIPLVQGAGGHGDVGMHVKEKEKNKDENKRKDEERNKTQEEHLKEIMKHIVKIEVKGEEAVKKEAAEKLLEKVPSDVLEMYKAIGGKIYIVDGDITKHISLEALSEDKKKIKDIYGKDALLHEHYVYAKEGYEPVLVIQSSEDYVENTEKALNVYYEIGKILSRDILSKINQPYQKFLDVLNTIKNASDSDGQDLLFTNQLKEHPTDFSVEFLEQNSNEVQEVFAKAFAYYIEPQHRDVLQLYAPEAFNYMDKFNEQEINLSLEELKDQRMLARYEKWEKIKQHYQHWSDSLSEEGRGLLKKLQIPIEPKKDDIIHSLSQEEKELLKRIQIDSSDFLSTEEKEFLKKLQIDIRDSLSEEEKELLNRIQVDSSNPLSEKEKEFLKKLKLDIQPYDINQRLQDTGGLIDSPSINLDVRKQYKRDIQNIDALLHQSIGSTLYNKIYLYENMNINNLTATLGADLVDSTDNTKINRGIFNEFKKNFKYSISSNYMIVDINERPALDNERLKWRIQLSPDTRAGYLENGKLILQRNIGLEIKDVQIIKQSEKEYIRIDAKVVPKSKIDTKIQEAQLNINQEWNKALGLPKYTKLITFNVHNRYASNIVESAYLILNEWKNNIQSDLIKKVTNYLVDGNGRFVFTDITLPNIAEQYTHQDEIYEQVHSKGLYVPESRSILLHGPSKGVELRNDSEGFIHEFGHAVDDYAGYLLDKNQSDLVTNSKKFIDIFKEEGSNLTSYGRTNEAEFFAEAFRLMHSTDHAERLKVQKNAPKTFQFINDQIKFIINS

COc1ccccc1C1(CC(=O)N2CCCCC2)CCOC(C(C)C)C1 (stereo not drawn)
inactive: [1] 1.1% | [2] -0.2% | [3] -3.3%

COc1cc(CC(=O)NCCc2ccc(S(N)(=O)=O)cc2)cc(OC)c1OC
inactive: [1] 4.1% | [2] 1.6% | [3] 6.5%

COc1ccc(/C=C2\CC/C(=C\c3ccc(OC)c(OC)c3)C2=O)cc1OC
inactive: [1] 1.7% | [2] 0.1% | [3] -5.9%

O=C(C1CCCCC1)N1CC(=O)N2CCc3ccccc3C2C1 (stereo not drawn)
inactive: [1] -2.5% | [2] -1.1% | [3] 3.9%

Cc1ccc(C(=O)COC(=O)c2cnccn2)cc1[N+](=O)[O-]
inactive: [1] 2.8% | [2] -0.2% | [3] -5.2%

COC(=O)c1ccc(CC(=O)c2ccc(O)cc2O)o1
inactive: [1] -3.4% | [2] -0.8% | [3] -5.4%

Cc1csc(-c2coc3cc(O)cc(C)c3c2=O)n1
inactive: [1] 0.3% | [2] 1.7% | [3] 0.3%

C#CCN1C(=O)C(O)(CC(=O)c2ccc(OC)c(OC)c2)c2ccccc21 (stereo not drawn)
inactive: [1] 2.3% | [2] -1.3% | [3] 2%

CCOC(=O)n1c(=O)oc2ccccc21
inactive: [1] 0.5% | [2] 0.5% | [3] -4%

O=C(CC(C(=O)O)c1c[nH]c2ccccc12)c1ccccc1 (stereo not drawn)
inactive: [1] 0.3% | [2] 2% | [3] 6.4%

CC(=O)Oc1c2occc2cc2ccc(=O)oc12
inactive: [1] -2.4% | [2] -1% | [3] -7.3%

CCCNC(=O)NS(=O)(=O)c1ccc(Cl)cc1
inactive: [1] 5.6% | [2] -0.4% | [3] -1%

COc1ccc(CN(C)CCc2ccccn2)cc1OC
inactive: [1] -2.7% | [2] 0.2% | [3] -7.1%

COc1ccc(CC(=O)c2c(O)cc(O)cc2O)cc1OC
inactive: [1] 0% | [2] 1.7% | [3] -2.8%

COc1ccc(CNC(=O)c2cc3c(=O)n4ccccc4nc3n(Cc3cccnc3)c2=N)cc1
inactive: [1] -1.2% | [2] 0.4% | [3] -1.9%

COc1cccc(NC(=O)C2CC(=O)OC23CCOC(C)(C)C3)c1 (stereo not drawn)
inactive: [1] -5.5% | [2] -1.3% | [3] -8.2%

CC(=O)CSc1ncnc2c1cnn2-c1ccccc1
inactive: [1] 2.3% | [2] 0.8% | [3] -1.6%

CC(=O)N(CCC1(c2ccc(C)cc2)CCOC(C(C)C)C1)Cc1ccco1 (stereo not drawn)
inactive: [1] -5.3% | [2] 0% | [3] -7.5%

CCOC(=O)c1oc2cc(O)cc(C)c2c(=O)c1-c1cscn1
inactive: [1] 1.4% | [2] 1.8% | [3] -2.6%

C=C(C)[C@@H]1CC=C(CN2CCC(N3CCC(C(=O)N4CCCC4)CC3)CC2)CC1
inactive: [1] 7.8% | [2] 0.8% | [3] -0.3%

COc1cc2c(cc1O)CC[C@@H]1[C@@H]2CC[C@]2(C)[C@@H](O)CC[C@@H]12
inactive: [1] -2.1% | [2] -2.2% | [3] -2.9%

CC(=O)Nc1nc(CCC(C)C)cc2c1c(=O)oc1ccccc12
inactive: [1] 1.3% | [2] -0.1% | [3] -9.4%

CC(=O)Oc1cc(C(C)C)c(OCCN(C)C)cc1C
inactive: [1] 1.9% | [2] 2% | [3] 0.9%

COc1cccc(OC)c1C(=O)Nc1nc2ccc([N+](=O)[O-])cc2s1
inactive: [1] 7.7% | [2] 3.3% | [3] 7.5%

COc1ccc(CN2CCCC(C(=O)c3ccc(Cl)cc3)C2)cc1Cn1cccn1 (stereo not drawn)
inactive: [1] 1.9% | [2] -0.6% | [3] 3.9%

C/C=C/Cn1c(SC)nc2c1c(=O)[nH]c(=O)n2C
inactive: [1] -2.2% | [2] 0.9% | [3] -3.1%

Nc1nc2ccc(OC(F)(F)F)cc2s1
inactive: [1] 0.4% | [2] -0.1% | [3] 1.8%

COc1cc2c(cc1OC)C1(CCCCC1)CN(C)C2
inactive: [1] 1.7% | [2] -1.2% | [3] -1.7%

CNCCCC12CCC(c3ccccc31)c1ccccc12
inactive: [1] -2% | [2] -2.1% | [3] -5%

O=C1c2ccccc2C2(c3ccccc3)NCCN12 (stereo not drawn)
inactive: [1] -1.6% | [2] -1.3% | [3] 8.5%

N/C(=N/OS(=O)(=O)c1ccc([N+](=O)[O-])cc1)c1ccncc1
inactive: [1] 2.2% | [2] 0.3% | [3] 1%

COc1cc2c(cc1OC)C(c1cc(OC)c(OC)c(OC)c1)NCC2 (stereo not drawn)
inactive: [1] 2.3% | [2] -0.2% | [3] 6.9%

O=C1OC(=O)C2C1[C@@H]1CC[C@H]2O1 (stereo partly drawn)
inactive: [1] 1.3% | [2] 0.8% | [3] -0.9%

CCOc1ccccc1C(=O)NCCC(=O)O
inactive: [1] 2.8% | [2] 1.9% | [3] 0.2%

COCCCC/C(=N\OCCN)c1ccc(C(F)(F)F)cc1
inactive: [1] -1.3% | [2] -0.2% | [3] -0.1%

CCCN(CCC)S(=O)(=O)c1ccc(C(=O)O)cc1
inactive: [1] 2.8% | [2] 1.1% | [3] 0%

CC(=O)c1cccc2c(O)c(C3=Nc4ccccc4C3=O)[nH]c12
inactive: [1] -2.1% | [2] 0.6% | [3] 6.7%

CC(=O)OCC(=O)[C@@]1(O)CC[C@H]2[C@@H]3CCC4=CC(=O)CC[C@]4(C)[C@H]3[C@@H](O)C[C@@]21C
inactive: [1] -3.3% | [2] -3.5% | [3] -5.1%

CS(=O)(=O)NCc1ccc(C(=O)NCc2ccccc2)cc1
inactive: [1] 2.9% | [2] 0.5% | [3] -4.2%

COc1cc(C2Nc3ccccc3C(=O)N2c2ccccc2)ccc1O (stereo not drawn)
inactive: [1] 0.9% | [2] 0% | [3] -4.4%

COc1ccc2nc(C)cc(Nc3ccccc3O)c2c1
inactive: [1] 1% | [2] 1% | [3] -1.4%

COc1ccc(S(=O)(=O)NCc2ccco2)c2ccccc12
inactive: [1] 4.7% | [2] 0.4% | [3] 1%

O=Cc1ccc(OC(=O)c2cccnc2)cc1
inactive: [1] 0.2% | [2] -0.7% | [3] -3.8%

CCCNC(C)C(=O)Nc1ccccc1C (stereo not drawn)
inactive: [1] 0.2% | [2] 0.2% | [3] -4.8%

COc1cc2c(cc1OC)C(c1ccc(-c3cc(Cl)ccc3Cl)o1)=NCC2
inactive: [1] 0.4% | [2] 0.7% | [3] -4.2%

COc1ccc(C2C(C(=O)c3ccco3)=C(O)C(=O)N2CC2CCCO2)cc1 (stereo not drawn)
inactive: [1] 1.3% | [2] 0.2% | [3] -4.2%

COc1cc(OC)c(C(=O)CCCN2CCCC2)c(OC)c1
inactive: [1] 2.9% | [2] -0.9% | [3] -2.6%

NC(CO)C(=O)NNCc1ccc(O)c(O)c1O (stereo not drawn)
inactive: [1] -15.8% | [2] -11.2% | [3] -25.4%

CCCC(=O)O[C@]1(C(=O)CO)CC[C@H]2[C@@H]3CCC4=CC(=O)CC[C@]4(C)[C@H]3[C@@H](O)C[C@@]21C
inactive: [1] 5.1% | [2] 0.1% | [3] -0.6%

CC(=O)NC(Cc1c[nH]c2ccccc12)C(=O)N/N=C/c1ccccc1 (stereo not drawn)
inactive: [1] -1.4% | [2] -0.1% | [3] -5.7%

O=c1[nH]cnc2[nH]ncc12
inactive: [1] 4.1% | [2] 0.8% | [3] -1.1%

O=C1CCCN1C(=O)CCC(=O)N1CCCC1=O
inactive: [1] -1.4% | [2] 0.3% | [3] -2.8%

Cc1ccc(C(=O)Nc2ccccc2C(=O)NC(C(=O)O)C(C)C)cc1 (stereo not drawn)
inactive: [1] 4.4% | [2] 0.5% | [3] -2%

Cc1c(Cc2ccccc2)c(=O)oc2c(CN(C)C)c(O)c(Cl)cc12
inactive: [1] 0% | [2] -0.6% | [3] -7.6%

O=C(O)CCCc1ccccc1
inactive: [1] -3.3% | [2] -2.3% | [3] -6.6%

COC(=O)c1[nH]c2ccc(C)cc2c1NC(=O)CN1CCc2cc(OC)c(OC)cc2C1
inactive: [1] -1.9% | [2] -1.7% | [3] 2.1%
